# Compound activity from PubChem BioAssay.
# HCMV antiviral: blocks human cytomegalovirus replication; activity change, negative = inhibition, % at 57.5 µM; HFF cells, HCMV-luciferase reporter, 72 h; active compounds read low; hit rate 4.5% among 410,000; AID 1259415; in the data active = activity change below about -60%; inconclusive = no clear call, values can overlap the other calls; inactive = above about -39%
#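 Compounds were evaluated in HFFs infected with an HCMV luciferase reporter virus (MOI 1 PFU/cell). Luciferase in lysates collected 72 h post infection served as the replication measure.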
# Lassa entry inh: blocks Lassa virus binding to or entry into cells. Lassa virus pseudotype entry inhibition, cell reporter. Potency, µM (highest dose often 37.9 µM), for inactives: at the top dose activity change, negative = inhibition, usual class: inhibitors. hit rate 1.2% among 300,000. AID 540256; calls by dose curve; tested in HEK293 cells; note: potency is the fitted concentration of half-maximal effect; nearly all actives have a fitted effect of over 50% in size
# MARV entry inh: inhibitors of Marburg virus binding or cell entry; AID 540276; Marburg virus pseudotyped entry inhibition, cell reporter; hit rate 1.8% among 300,000; Potency, µM (series often up to 37.8 µM), without a hit: at the highest dose activity change, negative = inhibition, usual class: inhibitors; calls by dose curve; tested in HEK293 cells; note: potency is the fitted concentration of half-maximal effect
# FMDV antiviral: blocks foot and mouth disease virus. hit rate 1.2% among 410,000. FMDV antiviral cell-based qHTS. Potency, µM (highest dose often 57.9 µM), inactives show at the highest dose activity change, negative = inhibition, actives largely listed as inhibitors; calls by dose curve; tested in HEK293T cells; note: read-out not given here; potency is the fitted concentration of half-maximal effect; nearly all actives have a fitted effect of over 45% in size
# * = called active by the depositor; ? = inconclusive; / = no result shown; ! = not active in a repeat; [ ] = remark or other dose. Only some compounds are listed: those with a hit (about 6.2% of all), similar ones and a draw of the others. % is set by controls: 0 for no effect and ±100 for the full control effect.
SMILES,HCMV antiviral,Lassa entry inh,MARV entry inh,FMDV antiviral
Fc1cccc(F)c1-n1c(CN2CCCCC2)csc1=S,-68*,-13%[46.1 µM],6.3µM*,-25%
O=C(NCc1ccco1)c1cc(S(=O)(=O)N2CCCc3ccccc32)ccc1Cl,-67*,?,?,-3%
CCCCN(CC)CCCNC(=O)c1ccc2c(c1)N(Cc1ccc(C)cc1)C(=O)c1ccccc1S2,-98*,?,/,?
CCOC(=O)C1CCCN(S(=O)(=O)c2cc3c(cc2C)NC(=O)CO3)C1 (stereo unspecified),-2,16%[46.1 µM],/,50%
Cc1ccc(-c2csc3ncnc(Nc4ccc(N5CCOCC5)cc4)c23)cc1,-90*,13µM*,?,?
C[C@@H]1CCCCO[C@@H](CN(C)C(=O)CCC(F)(F)F)[C@@H](C)CN([C@H](C)CO)C(=O)c2cc(NS(=O)(=O)c3cccs3)ccc2O1,7,/,/,/
Cc1ccc(NC(=O)c2oc3ccc(S(=O)(=O)N(C)C4CCCCC4)cc3c2C)c(C)c1,?,4%[46.1 µM],/,-24%
COc1ccccc1NCCC(=O)OCC(=O)NC1CC1,-83*,/,/,5%
COc1ccc(C(=O)NCCN2Cc3cc(C)ccc3OC(C)C2)c(OC)n1 (stereo unspecified),/,/,/,5%
Cc1cc(NC(=O)CCS(=O)(=O)c2cc(Br)cc3c2N(C(=O)C2CC2)CC3)ccc1Br,-5,-4%[46.1 µM],27%[46.1 µM],-12%
Cc1ccc(N2CC(C(=O)N3CCCCC3)CC2=O)cc1C (stereo unspecified),-61*,/,/,5%
C/C(=N\NC(=O)c1cc(C2CC2)nc2ccccc12)c1ccc(C)s1,-4,1%,?,8%
Cc1ccsc1CN(C(=O)c1oc2ccc(F)cc2c1C)C1CCS(=O)(=O)C1 (stereo unspecified),33,?,-12%[46.1 µM],-20%
C/C(=N\Nc1cc(N2CCOCC2)nc(C)n1)c1ccc(F)cc1,60,?,2.8µM*,-16%
CCN(CCO)c1ccc(N=Nc2cc(C)[nH]n2)cc1,-80*,?,?,13µM*
OC1c2cc(Br)ccc2N=C2CCCN21 (stereo unspecified),-100*,/,/,?
O=C1CCC2S/C(=C/Nc3ccc(C(F)(F)F)cc3)C(=O)N12 (stereo unspecified),-78*,?,?,8.9µM*
CCCC1O[C@@H]2C[C@H]3[C@@H]4CCC5=CC(=O)C=C[C@]5(C)[C@H]4[C@@H](O)C[C@]3(C)[C@]2(C(=O)CO)O1 (stereo partly specified),38,?,9.2µM*,-8%
CCNc1ncc2nc(CCc3ccccc3)c(=O)n(CCC#N)c2n1,/,/,/,-4%
CC1=C/C(=N\OS(=O)(=O)c2ccccc2)C(C(C)C)=CC1=O,-82*,?,?,28µM*
O=C(CN1C(=O)/C(=C2\SC(=S)N(C3CCS(=O)(=O)C3)C2=O)c2ccccc21)Nc1ccc(F)cc1 (stereo unspecified),?,13%,4%[46.1 µM],13µM*
Cc1ccc(Oc2ccccc2NC(=O)CSCC(=O)Nc2cc(C)on2)cc1,-75*,?,13µM*,?
CCOC(=O)CSc1nc(C)cc(C)n1,21,15%,?,-4%
CCOc1ccc(S(=O)(=O)N2CCN(C(=O)c3ccc(C)c(S(=O)(=O)N4CCOCC4)c3)CC2)cc1,-61*,?,?,?
CCOC(=O)OC[C@H]1O[C@H](c2ccc(C(C)=O)cc2)C=C[C@H]1Oc1ccc(-c2ccccc2)cc1,/,?,3%[14.2 µM],/
SMILES,HCMV antiviral,Lassa entry inh,MARV entry inh,FMDV antiviral
O=C(Nc1ccc(Cl)c(S(=O)(=O)Nc2ccccc2Cl)c1)c1cccs1,-17,?,-31%,40%
O=C(CCCN1C(=O)/C(=C/c2cccs2)SC1=S)Nc1cc([N+](=O)[O-])ccc1O,-73*,/,/,-11%
C=CCN1C(c2ccc(OCC)cc2)=CS/C1=C(\C#N)c1nnc2n1CCCCC2,-60*,?,?,?
CCOC(=S)SCc1cn2ccc(C)cc2n1,-65*,22%,-1%,-1%
O=C(NCc1cc(C(F)(F)F)ccc1Cl)c1cccc2c1C(=O)c1ccc(N3CCC(N4CCCCC4)CC3)cc1S2(=O)=O,-101*,/,/,0%
CCOc1ccc(NC(=O)CC2C(=O)N(CC)C(=S)N2CCN2CCOCC2)cc1 (stereo unspecified),26,/,5%[46.1 µM],-2%
O=C(NCCN1CCN(S(=O)(=O)c2ccccc2)CC1)C(=O)Nc1ccc(F)cc1,28,-12%[46.1 µM],7%[46.1 µM],-15%
Cc1c(C(=O)N(CCO)C(C)C)cnn1-c1ncc2c(n1)-c1ccccc1CCC2,/,/,/,9%
CC(=O)Nc1ccc(NC(=O)c2cc([N+](=O)[O-])cc([N+](=O)[O-])c2)cc1,-29,-1%[46.1 µM],5%[46.1 µM],-11%
COCCNC(C(=O)Nc1ccc([N+](=O)[O-])cc1Br)c1ccccc1 (stereo unspecified),-82*,-5%,-9%,?
CC[C@]12c3[nH]c4ccc(OC)cc4c3CCN1C(=O)C(CC(=O)NCC13CC4CC(CC(C4)C1)C3)C[C@@H]2C(=O)N1CCN(C(=O)c2ccco2)CC1 (stereo partly specified),/,/,-1%,?
CCCOc1ccc(C(=O)Nc2ccc(S(=O)(=O)NC3=NCCCCC3)cc2)cc1,-62*,-24%,?,-26%
Nc1nc(Cl)cc(-c2ccccc2)n1,27,-3%,?,-3%
COc1cc(/C=C2/SC(=Nc3ccc(O)cc3)NC2=O)cc(OC)c1O,28,?,?,-10%
CC(=O)Oc1cc2c3c(c1)/C(=C1/SC(=S)NC1=O)C(=O)N3C(C)(C)C=C2C,-66*,/,/,?
CCOc1ccc(OCC)c(NC(=O)CSc2nc3c(c(=O)n(C)c(=O)n3C)n2C)c1,/,/,-1%,/
Cn1c(=O)c2c(SCC(=O)NCC3CCCO3)nc(-c3cccc(F)c3)nc2n(C)c1=O (stereo unspecified),6,-5%[46.1 µM],/,-6%
COC1=CC2C(=O)C(C(c3ccccc3)C2C)C1(O)c1cccc(OC)c1 (stereo unspecified),/,/,15%[14.2 µM],/
CC(=O)[C@]12C[C@]3(C)CCCN(C(=O)N[C@@H]1c1ccccc1)C32 (stereo partly specified),/,?,10%[14.2 µM],/
COC1=CC2C(=O)C(C1=O)[C@H](c1ccccc1)[C@H]2C (stereo partly specified),/,/,-3%[14.2 µM],/
Cc1ccc(C(=O)Oc2csc(=S)n2C(=O)c2ccc(C)cc2)cc1,-62*,-15%,5%,/
COc1ccc(Nc2c3c(nc4ccc(C)cc24)CCC3)cc1,-81*,/,/,?
CN(C)S(=O)(=O)c1ccc(C(=O)NCCN2C(=O)S/C(=C\c3cccnc3)C2=O)cc1,35,2%,15%[46.1 µM],26%
CN(C)c1ccc(/C=N/n2c(COc3ccccc3)n[nH]c2=S)cc1,-26,0.92µM*,5%,5%
CCOC(=O)C1=C(c2ccccc2)N=c2sc(=Cc3cc(OC)c(OC)c(OC)c3)c(=O)n2C1c1cccs1 (stereo unspecified),-14,/,/,-24%
Cc1ccc(-c2c(CN3CCN(c4cccc(C)c4C)CC3)csc2C)cc1,-14,22%[46.1 µM],/,-24%
O=[N+]([O-])c1ccc(O)c(-c2ccnc3cc(-c4ccccc4)nn23)c1,-78*,?,-15%[46.1 µM],?
COC(=O)c1c(N)n(-c2cc(Cl)cc(Cl)c2)c2nc3ccccc3nc12,-7,20%[46.1 µM],-6%[46.1 µM],-15%
CC(=C\c1ccccc1)/C=C1/SC(=S)N(CCCC(=O)O)C1=O,-82*,?,?,?
